Data taken from PubChem BioAssay AID652025 (National Center for Advancing Translational Sciences (NCATS), 2013).
Values joined by “and” are separate entries in the source; they are usually repeats but may differ in a detail not shown here. Equal values may be shown once. Screen size: about 360,000 compounds; about 240 (0.067%) were called active. For the sample, actives were picked, then their nearest neighbours and some compounds at random. Unmarked numbers belong to inactive results. Rule as the data show it: active = activation above about 50%; inconclusive = mostly about 30% to 49%; inactive = weaker than that.

Test: qHTS of IL-2 Activators; also: 0% is about no effect
Conditions: IL-2 activation reporter assay, cell-based qHTS; stronger effect = higher value; in transgenic mouse T cells; stimulated with anti-CD3/CD4/CD28 beads
Text: The adaptive immune response against any infectious agent begins with the activation of an antigen specific T cell. This relatively rare and inert ("naive") T cell undergoes a massive proliferative expansion and differentiation process to generate sufficient number of potent pathogen-specific effector T cells. The effector T cells fight the infection by making cytokines and helping other cells to become fully armed as well. If any naive T cell has antigen receptors (TCRs) that can be activated by self peptides, then a variety of regulatory mechanisms kick in to prevent this cell from performing to its full potential. These processes collectively constitute the phenomenon of immunological tolerance and their failure leads to autoimmunity. One arm of tolerance involves generation of biochemical negative feedback downstream of the TCR (tuning). This is especially relevant to self antigens present in the body over long periods of time (chronic), which form the bulk of our proteome. The negative feedback serves to tune the TCR signaling, such that the ambient antigenic stimulation is nullified intracellularly. Unfortunately, this critical machinery serves as a target for chronic viral, bacterial and parasitic infections (as well as tumors), which can evade a robust immune response, simply by allowing T cells to tune down their signaling to pathogen or malignancy derived antigens. As such, disrupting the tuning in such cases would allow the tolerant T cell to function again and deliver a robust effector response.
If a therapeutic can restore responsiveness to the tuned down T cell, even for a short time, they could combat the pathogen without any additional immunization. To that end, we have developed a sensitive HTS T cell based assay based on IL-2. This assay will be screened against the Molecular Libraries Small Molecule Repository (MLSMR) to find small molecules that could elicit this response.
NIH Chemical Genomics Center [NCGC]
NIH Molecular Libraries Probe Centers Network [MLPCN]
Assay Submitter (PI): Ron Schwartz, NIAID
4 microL (750 cells/well) of unstimulated transgenic mouse T cells (columns 1-3,5-48) are dispensed into Aurora LoBase, black clear-bottom 1536-well assay plates; column 4 receives an identical concentration of transgenic memory T cells as a non-tolerant control. Compounds are then transferred via Kalypsys pin tool equipped with 1536-pin array (10 nL slotted pins, V&P Scientific, San Diego, CA). Following addition of compound and a 60 minute incubation, 1 microL of bead stimulation solution ((0.04 micron Fluospheres (Life technologies, CA) coated with 10ug/ml each anti-CD3 and anti-CD4 (clones 2C11 and GK1.5, BD Biosciences, CA) and mixed with 1ug/ml anti-CD28 (clone PV-1, BD biosciences, CA)). columns 2-48) is added to stimulate the IL-2 response pathway; media is instead added to column 1 as an unstimulated control, while PMA/ionomycin (Sigma Aldrich, MO) is added to column 3 as a control for IL-2 tolerance bypass. The plates are then incubated at 37 degrees C for 18 hours. EGFP and DsRed signal are then detected using an Acumen eX3 Explorer fluorescent plate cytometer. All cells are dispensed in cell media containing EHAA (Quality Biologicals, MD), RPMI (Quality Biologicals, MD), Glutamine (Life Technologies, CA), Penicillin/Streptomycin (Quality Biologicals, MD), 2-ME (Sigma Aldrich, MO) and 10% FBS (Gemini Bioproducts, CA) .
CC1(C)O[C@@H]2[C@H](O1)[C@@H](COS(=O)(=O)O)O[C@H]2n1cnc2c(=O)[nH]cnc21 showed an activation of -0.104%.
Work on Cc1cc(C)cc(C(=O)NC(CC(N)=O)c2ccc(N3CCC(N4CCCCC4)CC3)c([N+](=O)[O-])c2)c1 (stereo not drawn) yielded an activation of -0.417%.
With Cc1cccc(NC(=O)CSc2nc3c(c(=O)[nH]2)CCC3)c1C the activation was -0.45%.
CC1=C(C(=O)N2CCOCC2)CC(CC(=O)NCCN2CCOCC2)C(=O)N1CCC1=CCCCC1 (stereo not drawn) showed an activation of 2.16%.
With CCCS(=O)(=O)N1CCN=C1SCc1cccc(F)c1 the activation was 1.16%.
Molecule O=C(O)CN(Cc1ccco1)S(=O)(=O)c1ccccc1 has an activation of 0.214%.
Work on CN1CCN(c2ccc(CNS(=O)(=O)c3cccc(F)c3)cc2)CC1 yielded an activation of -0.358%.
For Cc1ccccc1-n1nnc2c(=O)oc3ccccc3c21, the activation was -0.569%.
With C[C@]12C=CC(=O)C=C1CC[C@@H]1[C@@H]2C(=O)C[C@@]2(C)[C@H]1CC[C@]2(O)C(=O)CO the activation was 0.342% and -0.368%.
In the case of OCC1(CO)CC2(C1)CC(CO)(CO)C2, the activation is reported as 0.276%.
For O=C1CCC(Cc2ccccc2)N1 (stereo not drawn), the activation was -3.46%.
OC(CNCc1ccc(Cl)c(Cl)c1)c1ccccc1 (stereo not drawn) showed an activation of 0.815%.
With CC(C)CN1C(=O)CN(S(C)(=O)=O)CC1(C)C(=O)NCc1ccccc1 (stereo not drawn) the activation was -0.324%.
Molecule CCOC(=O)N1CCN(C(=O)c2ccccc2SCC(=O)NCC2CCCCC2)CC1 has an activation of -1.16%.
In the case of Cn1cccc1C1(C(F)(F)F)NCCNC1=O (stereo not drawn), the activation is reported as -1.5%.
Work on O=C(C[n+]1ccc2c(c1)nnn2-c1ccccc1)c1ccc(Cl)cc1 yielded an activation of -1.14%.
CC1=C(C(=O)OC2CCCCC2)C(c2ccccc2F)NC(=O)N1 (stereo not drawn) showed an activation of -8.28%.
CC(C)(C)OC(=O)Nc1ccc([C@@H](NC(=O)OC(C)(C)C)C(=O)OC(C)(C)C)cc1 gave an activation of 1.22%.
CN1CCC(CN)(N2CCN(c3ccccc3)CC2)CC1 gave an activation of 0.289%.
Molecule CC(=O)Nc1ccc(CN2CCN(Cc3ccc(F)c(F)c3)C(CCO)C2)cc1 (stereo not drawn) has an activation of -0.804%.
In the case of Nn1cnnc1N/N=C/c1cc([N+](=O)[O-])c(Cl)cc1Cl, the activation is reported as -0.276%.
For COc1ccc(N(CC(=O)NC2CCCC2)C(=O)CS(=O)CC(=O)Nc2ccc3c(c2)OCO3)cc1 (stereo not drawn), the activation was -2.57%.
With Cc1noc(/C=C/c2ccco2)c1S(=O)(=O)N1CCC(C(=O)Nc2ccc(Cl)cn2)CC1 the activation was -0.421%.
For CCC(=O)c1ccc(OCC(O)Cn2nc(C)c(C(C)=O)c2C)cc1 (stereo not drawn), the activation was -0.63%.
With O=C1/C(=C\c2cccnc2)CN(Cc2ccccc2)C/C1=C\c1cccnc1 the activation was -0.836%.
CCCNC(=O)C1(C)CCN(Cc2csc(-c3ccc(Cl)cc3)n2)C1 (stereo not drawn) gave an activation of -0.168%.
In the case of Cc1ccccc1OC(=O)Cn1c(C(F)(F)F)nc2ccccc21, the activation is reported as 0.516%.
For CCOC(=O)[C@]12CCCC=C1N(Cc1cccc3ccccc13)C(=O)[C@H](CC(=O)NCC13CC4CC(CC(C4)C1)C3)C2, the activation was -1.16%.
For COc1ccc(S(=O)(=O)Nc2cccc3c2O[C@H](CN(C)S(=O)(=O)c2ccc(OC)cc2)[C@@H](C)CN([C@H](C)CO)C3=O)cc1, the activation was -0.577%.
O=C(O)C1C2C=CC(C2)C1C(=O)N1CCN(CCO)CC1 (stereo not drawn) gave an activation of -0.292%.
Work on CC1CC(NC(=S)N(C)C)CC(C)(C)C1 (stereo not drawn) yielded an activation of -1.93%.
For CCOc1ccc(NC(=O)CN(C)CC(=O)Nc2cccc(Cl)c2C)cc1OCC, the activation was -1.33%.
CCCn1c(=O)c2[nH]c(C3CCCC3)nc2n(CCC)c1=O gave an activation of -0.643%.
Molecule CCOc1ccc(-n2c(SC(C)C(=O)OC)nc3c(c2=O)SCC3)cc1 (stereo not drawn) has an activation of -0.633%.
Work on O=C(NCc1ccccc1Cl)c1csc([C@@H]2O[C@H](CO)[C@@H](O)[C@H]2O)n1 yielded an activation of 0.0054%.
In the case of COc1cccc(C(NC(C)=O)c2nc(-c3ccccc3OC)cs2)c1 (stereo not drawn), the activation is reported as 0.438%.
C=CCOC(=O)N1CCC2CC1c1cc(-c3ccc(OC)cc3)ccc12 (stereo not drawn) showed an activation of -0.638%.
Work on CCCCN=C1C([N+](=O)[O-])=CC=C2C1=NC1(CCCCC1)N2O yielded an activation of -0.493%.
With C[n+]1ccc(/C=C/c2c[nH]c3ccccc23)cc1 the activation was 91.4% (active).
Molecule NC(N)=NCCCc1cn(CC(=O)N2CCNCC2)nn1 has an activation of -0.704%.
In the case of CN1CCN(S(=O)(=O)c2ccc(N3CCN(S(=O)(=O)c4cccs4)CC3)nc2)CC1, the activation is reported as 0.642%.
With c1csc(CN2CCN(Cc3cccs3)C2c2cccs2)c1 the activation was 0.339%.
Work on COc1ccc(CCNC(=O)c2ccc(NC(=O)CC3SC(N4CCCCC4)=NC3=O)cc2)cc1OC (stereo not drawn) yielded an activation of 1.44%.
With Cc1ccc(S(=O)(=O)CC(=O)Nc2sc(C)c(C)c2C(N)=O)cc1 the activation was 0.0351%.
Cc1ccc(C)c(NS(=O)(=O)c2cc(Br)cnc2N)c1 showed an activation of -0.259%.
Molecule COC(C[C@@H](O)C[C@H](O)[C@H](C)OCc1ccccc1)OC has an activation of 2.56%.
CC(=O)NCCC(=O)Nc1nc(C)c(Cc2ccc3c(c2)OCO3)s1 showed an activation of -2.95%.
With COc1ccc2nc(Nc3nc(-c4cc5ccccc5oc4=O)cs3)sc2c1 the activation was 57.4% (active).
Molecule CCOC(=O)N1CCN(C(c2ccnc3ccccc23)c2nnnn2-c2c(C)cccc2C)CC1 (stereo not drawn) has an activation of -1.14%.
With CC1=NN(C(C)C)C(=O)C1 the activation was -0.959%.
COc1ccc(N2CCN(CCNC(=O)CCN3C(=O)COc4ccccc43)CC2)cc1 showed an activation of -1.26%.
Work on COC(=O)c1cc2c(ccn2C)n1C yielded an activation of -0.203%.
COc1ccc(COC[C@H](CC(C)C)N2CCN(C(=O)c3cccc(C(F)(F)F)c3)CCC2=O)cc1 showed an activation of -1.15%.
Molecule CSc1nsc(SC)c1NC(=O)OC1CCCCC1 has an activation of -1.77%.
O=C1C[C@@H]2c3c(cccc3CN1Cc1ccccc1)C[C@@H](O)[C@H]2O gave an activation of 0.126%.
In the case of CC(C)OC(=O)Cn1nc(C(F)(F)F)c2c1CCCC2, the activation is reported as 0.525%.
In the case of Cc1c2cn[nH]c(=O)c2c(C)n1Cc1ccc(F)cc1, the activation is reported as -0.791%.
For Cc1cc(C)c2c(-n3cccc3)c(C(=O)NNS(=O)(=O)c3ccc(F)cc3)sc2n1, the activation was 0.79%.
